In this assay the test system is frog Estrogen Receptor (ER1), gene 398734. In words: ATG_frER1_EcoTox2: Attagene TRANS-FACTORIAL EcoTox-2 HepG2 Assay for frog Estrogen Receptor (ER1). As for the experimental part: ATG_EcoTox2 is a cell-based, multiplexed assay created by modifying the existing Attagene TRANS-FACTORIAL system to include a panel of nuclear receptors from some or all the following species: human (Homo sapiens), african clawed frog (Xenopus laevis), rainbow trout (Oncorhynchus mykiss), japanese medaka (Oryzias latipes), and zebrafish (Danio rerio). The ECOTOX2-FACTORIAL format uses HepG2, a human liver cell line, with measurements taken at 24 hours after chemical dosing in a 24-well plate. ATG_frER1_EcoTox2 is one of 29 assay components calculated in the ATG_EcoTox2 assay. It is designed to make measurements of mRNA induction, a form of inducible reporter, as detected with fluorescence intensity signals by Reverse transcription polymerase chain reaction (RT-PCR) and Capillary electrophoresis technology.The assay endpoint ATG_frER1_EcoTox2 was analyzed in the positive analysis fitting direction relative to DMSO as the negative control and baseline of activity. Using a type of inducible reporter, measures of mRNA for gain-of-signal activity can be used to understand the reporter gene at the transcription factor-level as they relate to the gene ER. Furthermore, this assay endpoint can be referred to as a primary readout, because this assay has produced multiple assay endpoints where this one serves a reporter gene function. To generalize the intended target to other relatable targets, this assay endpoint is annotated to the nuclear receptor intended target family, where the subfamily is steroidal.
Human liver HepG2 cells are transiently transfected with multiple reporter transcription units (MRTUs) in 6-well plates using FuGene 6 reagent (Roche; 3 ml FuGene/1 mg DNA). The MRTU constructs are regulated by a cis-regulating element (promoter). Each RTU expresses a GAL4-UAS that regulates the transcription of a nearby target reporter gene sequence. A major difference between the CIS and TRANS system is that in CIS activities of endogenous TFs are measured, whereas the TRANS assay evaluates changes in activities of exogenous, chimeric NR-Gal4 proteins. […] At the end of 24 hour incubation, total RNA was isolated using TriZol reagent (Invitrogen). The isolated RNA is then reverse-transcribed using oligo(dT) primer and Mo-MLV reverse transcriptase (Invitrogen) with DNAse I (Ambion) treatment for 30 min. The one-tenth of the produced cDNA was amplified by PCR using Taq DNA polymerase (Invitrogen) and two reporter sequence-specific primers. […] The fragments were purified using Qiaquick PCR columns (Qiagen), analyzed on an ABI 3130xL genetic analyzer (Applied Biosystems) with peak positions identified by using a set of X-rhodamine (ROX)-labeled MapMarker1000 molecular weight standards (BioVentures). […]

These results are taken from PubChem BioAssay AID2284369 (EPA ToxCast).

Structures are written as SMILES. Results filed as inconclusive are left out. Calls of active or inactive are those of the source. Rule for the calls: active = hit-call score of the fitted dose curve at least 0.9, where 1 is the maximum; inconclusive = response in the unintended direction; inactive = score below 0.9.

For `CCCCOCN(C(=O)CCl)c1c(CC)cccc1CC`, the outcome was inactive.
Take `O=P(Oc1ccccc1)(Oc1ccccc1)Oc1ccccc1`: the compound was called inactive.
On the same count and under the same terms, the value for `O=S(=O)(O)C(F)(F)C(F)(F)C(F)(F)C(F)(F)C(F)(F)C(F)(F)F` was “inactive”.
In the case of `O=C(O)C(F)(F)C(F)(F)C(F)(F)C(F)(F)C(F)(F)C(F)(F)C(F)(F)F`, the half-maximal activity concentration (AC50) is 75 µM (active).
